Calls of active or inactive are those of the source. How the source made its calls: active means hit-call score of the fitted dose curve at least 0.9, where 1 is the maximum; inactive means score below 0.9.
These compounds were tested on Cytochrome P450 4A22 (Homo sapiens) (UniProt Q5TCH4) (assay: LTEA_HepaRG_CYP4A22: Life Technologies and Expression Analysis (LTEA) Assay for Cytochrome P450 4A22 (CYP4A22) using HepaRG (AID 2283495)). Details: mRNA level, 48 h; actives raise or lower the signal.
How it was run: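 Cryopreserved HepaRG cells, plated and cultured 48 h, then switched to serum-free induction medium and treated 48 h (duplicates, up to 100 uM, half-log steps, 0.5% DMSO). Expression change of CYP4A22 was fitted bidirectionally against vehicle.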
In the case of `Cc1c(COC(=O)[C@@H]2[C@H](/C=C(\Cl)C(F)(F)F)C2(C)C)cccc1-c1ccccc1`, the outcome is reported as “inactive”. In the case of `Nc1c(Cl)c(Cl)nc(C(=O)O)c1Cl`, the outcome is reported as “inactive”. For `CC(C)NC(=O)N1CC(=O)N(c2cc(Cl)cc(Cl)c2)C1=O`, the AC50 was 8.83 µM (active). For `Cn1c(-c2ccccc2)cc(-c2ccccc2)[n+]1C`, the AC50 was 24 µM (active). In the case of `COC(=O)c1c(C(F)F)nc(C(F)(F)F)c(C2=NCCS2)c1CC(C)C`, the outcome is reported as “inactive”. With `Clc1nc(Cl)nc(Nc2ccccc2Cl)n1` the outcome was “inactive”. With `COc1cc(OC)nc(NC(=O)NS(=O)(=O)c2ncccc2OCC(F)(F)F)n1` the AC50 was 0.628 µM (active). `Cc1cc(C)nc(Nc2ccccc2)n1` was tested, and the outcome was “inactive”. With `O=c1n(Cl)c(=O)n(Cl)c(=O)n1Cl` the outcome was “inactive”. With `CSC(=O)c1c(C(F)F)nc(C(F)(F)F)c(C(=O)SC)c1CC(C)C` the AC50 was 80.7 µM (active). `C=C(C)CN(CC)c1c([N+](=O)[O-])cc(C(F)(F)F)cc1[N+](=O)[O-]` was tested, and the outcome was “inactive”. With `CCOc1cc(C(C)(C)C)ccc1C1COC(c2c(F)cccc2F)=N1` (configuration not stated) the AC50 was 33 µM (active). In the case of `O=C(Nc1ccccc1-c1ccc(Cl)cc1)c1cccnc1Cl`, the outcome is reported as “inactive”. `COP(=O)(OC)O/C(C)=C/C(=O)N(C)C` was tested, and the outcome was “inactive”. For `CC(C)Nc1nc(Cl)nc(NC(C)C)n1`, the outcome was “inactive”. For `COP(=S)(OC)Oc1ccc([N+](=O)[O-])c(C)c1`, the outcome was “inactive”. `COP(=S)(OC)SCn1nnc2ccccc2c1=O` was tested, and the outcome was “inactive”. With `C=CCOC(=O)C(C)(C)OC(=O)c1cc(-n2c(=O)cc(C(F)(F)F)n(C)c2=O)ccc1Cl` the outcome was “inactive”. `CNC(=O)N(C)c1nnc(C(C)(C)C)s1` was tested, and the outcome was “inactive”. `CCSC(=O)N1CCCCCC1` was tested, and the outcome was “inactive”. `CC(C)C1(C)N=C(c2ncccc2C(=O)O)NC1=O` (configuration not stated) was tested, and the outcome was “inactive”. `Nc1cnn(-c2ccccc2)c(=O)c1Cl` was tested, and the outcome was “inactive”. `CC(C)N1C(=O)N(c2ccccc2)CSC1=NC(C)(C)C` was tested, and the AC50 was 63.6 µM (active). With `COC(=O)NS(=O)(=O)c1ccc(N)cc1` the outcome was “inactive”. With `Nc1c(Cl)c(F)nc(OCC(=O)O)c1Cl` the outcome was “inactive”. In the case of `Clc1cccc(C(Cl)(Cl)Cl)n1`, the outcome is reported as “inactive”. With `Cc1cnc(C2=NC(C)(C(C)C)C(=O)N2)c(C(=O)O)c1` (configuration not stated) the outcome was “inactive”. `CS(=O)(=O)c1ccc(C(=O)C2C(=O)CCCC2=O)c([N+](=O)[O-])c1` was tested, and the outcome was “inactive”. For `O=C(O)c1c(Cl)ccc2cc(Cl)cnc12`, the outcome was “inactive”. `COC(=O)NC(=S)Nc1ccccc1NC(=S)NC(=O)OC` was tested, and the outcome was “inactive”. In the case of `CNC(=O)Oc1cccc2ccccc12`, the outcome is reported as “inactive”. In the case of `COC(=O)N(C(=O)N1CO[C@@]2(C(=O)OC)Cc3cc(Cl)ccc3C2=N1)c1ccc(OC(F)(F)F)cc1`, the AC50 is reported as 28.9 µM (active). In the case of `CC(C)Oc1cccc(NC(=O)c2ccccc2C(F)(F)F)c1`, the outcome is reported as “inactive”. For `CN=C=S`, the outcome was “inactive”. `CCC(C)n1c(=O)[nH]c(C)c(Br)c1=O` (configuration not stated) was tested, and the AC50 was 7.06 µM (active). With `CO/N=C(/C1=NOCCO1)c1ccccc1Oc1ncnc(Oc2ccccc2Cl)c1F` the AC50 was 20.5 µM (active).

The compounds below were run on Cytochrome P450 7A1 (Homo sapiens) (UniProt P22680) (assay: LTEA_HepaRG_CYP7A1: Life Technologies and Expression Analysis (LTEA) Assay for Cytochrome P450 7A1 (CYP7A1) using HepaRG (AID 2283496)). Details: mRNA level, 48 h; actives raise or lower the signal.
How it was run: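 Using 0.5% DMSO as vehicle and baseline, chemicals were tested in duplicate over an 8-point range from 100 uM on HepaRG cells for 48 h; qRT-PCR signals were normalised to ACTB, GAPDH and POLR2A.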
With `Cc1c(COC(=O)[C@@H]2[C@H](/C=C(\Cl)C(F)(F)F)C2(C)C)cccc1-c1ccccc1` the AC50 was 14.8 µM (active). In the case of `Nc1c(Cl)c(Cl)nc(C(=O)O)c1Cl`, the outcome is reported as “inactive”. With `CC(C)NC(=O)N1CC(=O)N(c2cc(Cl)cc(Cl)c2)C1=O` the AC50 was 13.1 µM (active). For `Cn1c(-c2ccccc2)cc(-c2ccccc2)[n+]1C`, the AC50 was 57.2 µM (active). In the case of `COC(=O)c1c(C(F)F)nc(C(F)(F)F)c(C2=NCCS2)c1CC(C)C`, the outcome is reported as “inactive”. In the case of `Clc1nc(Cl)nc(Nc2ccccc2Cl)n1`, the outcome is reported as “inactive”. With `COc1cc(OC)nc(NC(=O)NS(=O)(=O)c2ncccc2OCC(F)(F)F)n1` the outcome was “inactive”. For `Cc1cc(C)nc(Nc2ccccc2)n1`, the AC50 was 3.4 µM (active). For `O=c1n(Cl)c(=O)n(Cl)c(=O)n1Cl`, the outcome was “inactive”. In the case of `CSC(=O)c1c(C(F)F)nc(C(F)(F)F)c(C(=O)SC)c1CC(C)C`, the outcome is reported as “inactive”. For `C=C(C)CN(CC)c1c([N+](=O)[O-])cc(C(F)(F)F)cc1[N+](=O)[O-]`, the outcome was “inactive”. With `CCOc1cc(C(C)(C)C)ccc1C1COC(c2c(F)cccc2F)=N1` (configuration not stated) the AC50 was 26.9 µM (active). With `O=C(Nc1ccccc1-c1ccc(Cl)cc1)c1cccnc1Cl` the AC50 was 17 µM (active). With `COP(=O)(OC)O/C(C)=C/C(=O)N(C)C` the outcome was “inactive”. `CC(C)Nc1nc(Cl)nc(NC(C)C)n1` was tested, and the AC50 was 50 µM (active). `COP(=S)(OC)Oc1ccc([N+](=O)[O-])c(C)c1` was tested, and the outcome was “inactive”. In the case of `COP(=S)(OC)SCn1nnc2ccccc2c1=O`, the outcome is reported as “inactive”. In the case of `C=CCOC(=O)C(C)(C)OC(=O)c1cc(-n2c(=O)cc(C(F)(F)F)n(C)c2=O)ccc1Cl`, the outcome is reported as “inactive”. In the case of `CNC(=O)N(C)c1nnc(C(C)(C)C)s1`, the outcome is reported as “inactive”. `CCSC(=O)N1CCCCCC1` was tested, and the outcome was “inactive”. For `CC(C)C1(C)N=C(c2ncccc2C(=O)O)NC1=O` (configuration not stated), the outcome was “inactive”. In the case of `Nc1cnn(-c2ccccc2)c(=O)c1Cl`, the outcome is reported as “inactive”. For `CC(C)N1C(=O)N(c2ccccc2)CSC1=NC(C)(C)C`, the AC50 was 70.4 µM (active). For `COC(=O)NS(=O)(=O)c1ccc(N)cc1`, the outcome was “inactive”. `Nc1c(Cl)c(F)nc(OCC(=O)O)c1Cl` was tested, and the outcome was “inactive”. With `Clc1cccc(C(Cl)(Cl)Cl)n1` the outcome was “inactive”. With `Cc1cnc(C2=NC(C)(C(C)C)C(=O)N2)c(C(=O)O)c1` (configuration not stated) the outcome was “inactive”. With `CS(=O)(=O)c1ccc(C(=O)C2C(=O)CCCC2=O)c([N+](=O)[O-])c1` the outcome was “inactive”. `O=C(O)c1c(Cl)ccc2cc(Cl)cnc12` was tested, and the outcome was “inactive”. With `COC(=O)NC(=S)Nc1ccccc1NC(=S)NC(=O)OC` the outcome was “inactive”. `CNC(=O)Oc1cccc2ccccc12` was tested, and the outcome was “inactive”. With `COC(=O)N(C(=O)N1CO[C@@]2(C(=O)OC)Cc3cc(Cl)ccc3C2=N1)c1ccc(OC(F)(F)F)cc1` the AC50 was 31.8 µM (active). In the case of `CC(C)Oc1cccc(NC(=O)c2ccccc2C(F)(F)F)c1`, the outcome is reported as “inactive”. With `CN=C=S` the outcome was “inactive”. For `CCC(C)n1c(=O)[nH]c(C)c(Br)c1=O` (configuration not stated), the AC50 was 23.7 µM (active). `CO/N=C(/C1=NOCCO1)c1ccccc1Oc1ncnc(Oc2ccccc2Cl)c1F` was tested, and the AC50 was 24 µM (active).

— PubChem BioAssay (EPA / NIEHS)
